Source: PubChem BioAssay (several laboratories)
Sampled rows, rich in hits. Any-hit rate of the full collection: about 1.3%.
NCOA2 inhibitor: inhibition of GAL4-SRC2 driven luciferase reporter, primary screen, SRC2 inhibitor project, cell-based, luminescence; Nuclear receptor coactivator 2 (Homo sapiens), Q15596; inhibition, % at 9 µM; AID 651957, 2012; 370,000 compounds, 0.17% hits; HEK293 GAL4-SRC2 luciferase reporter;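 active = inhibition above the mean inhibition of all tested compounds plus 3 SD, set per campaign, cut at about 52% in these data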
NR5A2 inv ag: LRH-1 (NR5A2) inverse agonists, primary screen, cell-based, luminescence, HEK293T, StAR-luciferase reporter; LRH-1 transfected, 24 h; 360,000 compounds, 0.13% hits; AID 602396, 2012; inhibition, % at 3.6 µM; Nuclear receptor subfamily 5 group A member 2 (Homo sapiens), O00482;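 active = inhibition above the mean inhibition of all tested compounds plus 3 SD, cut at about 73% in these data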
Gli-Sufu block: Gli-Sufu pathway antagonists, primary screen, luciferase luminescence, Sufu-KO-LIGHT cells, uHTS. 340,000 compounds, 0.74% hits. AID 588413, 2011. Sufu-KO-LIGHT fibroblasts, Gli luciferase reporter luminescence. inhibition, % at 5 µM;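 active = inhibition above about 55%, limit read from the data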
COUP-TFII inh: NR2F2 transcriptional activity inhibitors, primary screen, cell-based, luciferase reporter, HEK293T, luminescence. COUP transcription factor 2 (Homo sapiens), P24468. HEK293T NGFI-A luciferase reporter. inhibition, % at 8.6 µM. 370,000 compounds, 0.7% hits;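 active = inhibition above a per-plate cutoff, mean inhibition of test wells between control levels plus 3 SD, cut at about 38% in these data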;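 note: cells cotransfected with COUP-TFII expression vector driving the NGFI-A reporter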
SRC1 inh: SRC1 coactivator transcriptional activity inhibitors, primary screen, cell-based, luminescence | inhibition, % at 3.6 µM | 360,000 compounds, 0.12% hits | Nuclear receptor coactivator 1 (Homo sapiens), Q15788 | AID 588354, 2011 | HEK293 GAL4-SRC1 luciferase reporter;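 active = inhibition above the campaign mean plus 3 SD, with each screening campaign given its own cutoff, cut at about 60% in these data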
SRC3 inh: SRC3 coactivator transcriptional activity inhibitors, primary screen, cell-based, luminescence. Nuclear receptor coactivator 3 (Homo sapiens), Q9Y6Q9. HEK293 GAL4-SRC3 luciferase reporter. inhibition, % at 3.6 µM. 360,000 compounds, 0.17% hits;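 active = inhibition above a per-campaign cutoff, the mean of all compounds plus 3 SD, cut at about 60% in these data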;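 note: higher means less SRC3-driven luciferase light from the GAL4 reporter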
Target sequence (Q9Y6Q9 whole entry, looked up, the tested form may be a part): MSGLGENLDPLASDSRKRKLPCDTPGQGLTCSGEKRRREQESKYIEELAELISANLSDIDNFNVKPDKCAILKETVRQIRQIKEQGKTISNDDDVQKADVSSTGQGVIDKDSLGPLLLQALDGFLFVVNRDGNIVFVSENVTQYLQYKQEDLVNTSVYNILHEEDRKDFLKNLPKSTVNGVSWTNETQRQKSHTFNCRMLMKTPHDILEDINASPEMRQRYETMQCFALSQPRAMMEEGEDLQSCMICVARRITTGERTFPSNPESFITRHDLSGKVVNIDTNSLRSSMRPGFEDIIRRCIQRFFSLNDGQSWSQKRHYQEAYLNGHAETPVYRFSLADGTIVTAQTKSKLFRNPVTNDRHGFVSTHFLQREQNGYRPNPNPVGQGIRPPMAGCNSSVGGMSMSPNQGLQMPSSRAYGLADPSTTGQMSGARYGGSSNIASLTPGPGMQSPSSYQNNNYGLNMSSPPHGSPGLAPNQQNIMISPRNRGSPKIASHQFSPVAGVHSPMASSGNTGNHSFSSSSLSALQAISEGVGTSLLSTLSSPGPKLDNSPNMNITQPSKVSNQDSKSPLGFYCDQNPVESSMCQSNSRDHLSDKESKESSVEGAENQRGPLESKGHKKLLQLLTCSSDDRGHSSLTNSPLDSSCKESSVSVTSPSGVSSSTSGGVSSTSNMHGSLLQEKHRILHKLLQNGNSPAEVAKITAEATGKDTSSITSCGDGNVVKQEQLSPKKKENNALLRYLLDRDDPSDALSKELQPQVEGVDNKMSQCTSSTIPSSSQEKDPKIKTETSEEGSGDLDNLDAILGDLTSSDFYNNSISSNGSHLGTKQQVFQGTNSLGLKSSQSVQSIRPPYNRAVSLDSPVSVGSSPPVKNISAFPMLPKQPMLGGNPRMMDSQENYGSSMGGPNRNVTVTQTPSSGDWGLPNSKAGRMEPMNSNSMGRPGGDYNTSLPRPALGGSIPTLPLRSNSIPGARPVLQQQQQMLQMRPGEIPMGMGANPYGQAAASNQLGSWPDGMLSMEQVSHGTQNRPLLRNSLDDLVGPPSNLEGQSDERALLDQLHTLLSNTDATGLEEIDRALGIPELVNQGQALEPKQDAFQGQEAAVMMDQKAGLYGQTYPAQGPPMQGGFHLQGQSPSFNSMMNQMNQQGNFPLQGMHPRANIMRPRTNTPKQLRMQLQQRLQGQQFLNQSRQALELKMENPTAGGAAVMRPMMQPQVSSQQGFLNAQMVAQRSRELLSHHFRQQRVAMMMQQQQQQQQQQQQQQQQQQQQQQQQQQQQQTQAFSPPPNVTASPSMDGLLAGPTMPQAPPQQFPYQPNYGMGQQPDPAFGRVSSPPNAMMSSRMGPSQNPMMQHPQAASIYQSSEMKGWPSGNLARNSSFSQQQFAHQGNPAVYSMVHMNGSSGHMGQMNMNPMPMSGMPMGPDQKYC
Gli antag conf: Gli-SUFU pathway antagonists, confirmation, single concentration, luciferase luminescence, Sufu-KO-LIGHT cells | shares compounds with Gli-Sufu block | inhibition, % at 5 µM | Gli luciferase reporter | 2,500 compounds, 40% hits;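 active = mean inhibition at 5 µM reaching about 45%, limit read from the data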
Gli cytotox: cytotoxicity in Sufu-KO-LIGHT cells, confirmation, cytotoxicity control for Gli-SUFU antagonist project, cell-based, ATP luminescence, single concentration | shares compounds with Gli-Sufu block | cytotoxicity, % at 5 µM | 2,500 compounds, 32% hits | AID 651994, 2013;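 active = mean cytotoxicity at 5 µM above about 25%, limit read from the data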;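 note: cells exposed to compound overnight for roughly 16 to 18 hours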
Wnt3a cs: Wnt3a reporter signal inhibition, confirmation, counter-screen for Gli-SUFU antagonist project, Wnt-LIGHT cells, luminescence, single concentration; shares compounds with Gli-Sufu block; Wnt3a-driven luciferase reporter; inhibition, % at 6.25 µM; 2,500 compounds, 20% hits; AID 651995, 2013;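 active = mean inhibition above about 25%, limit read from the data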
Large screens that a line does not name were inactive (follow-up assays come after a bar, where shown).

O=S(=O)(c1ccccc1Cl)N1CCCC1c1nc(-c2ccccc2Cl)no1 (stereo not drawn)	none
Clc1ccc(-c2c[n+](Cc3cccc(Cl)c3)c3n2CCC3)cc1	none | Gli antag conf 51 | Gli cytotox 29 | Wnt3a cs inactive
COC(=O)NCC(c1ccco1)N1CCN(c2ccc(F)cc2)CC1 (stereo not drawn)	none | Gli antag conf inactive | Gli cytotox inactive | Wnt3a cs inactive
CCCCNc1c(-c2ccc(OC)c(Sc3ccc(OC)cc3)c2)nc2ccccn12	none (no result: NCOA2 inhibitor, COUP-TFII inh) | Gli antag conf 57 | Gli cytotox 26 | Wnt3a cs inactive
O=C(NCc1ccco1)O[C@@H]1CC[C@@]23CCCN2C(=O)CCC[C@H]3C1	none (no result: NCOA2 inhibitor, NR5A2 inv ag, Gli-Sufu block, SRC1 inh, SRC3 inh)
CCOC(=O)[C@@]12CCCC=C1N(CCc1ccc(Cl)cc1)C(=O)[C@H]2CC(=O)N1CCOCC1	none (no result: NR5A2 inv ag, Gli-Sufu block, SRC1 inh, SRC3 inh)
COc1ccc(-c2ccc(C(=O)NCc3ccc(F)c(F)c3)c3occc23)c(C)c1	none (no result: Gli-Sufu block)
CCCC/C=C1/[C@@H](CC)N(Cc2ccc(OC)cc2OC)C2=N[C@@H](c3ccccc3)CC(=O)N21	none (no result: NCOA2 inhibitor, NR5A2 inv ag, Gli-Sufu block, SRC1 inh, SRC3 inh)
CC(=O)C1=NN(c2ccccc2)C(c2cccs2)N1c1ccc(N(C)C)cc1 (stereo not drawn)	Gli-Sufu block 79 | Gli antag conf 79 | Gli cytotox 33 | Wnt3a cs inactive
N#C/C(=C/c1ccc(-c2ccc([N+](=O)[O-])cc2)o1)C(=O)Nc1nc(-c2cccs2)cs1	Gli-Sufu block 72 | Gli antag conf 84 | Gli cytotox inactive | Wnt3a cs 33
CCOc1ccc(CN(C)c2ccc(S(=O)(=O)N3CCN(C)CC3)cc2[N+](=O)[O-])cc1OC	Gli-Sufu block 59 (no result: NCOA2 inhibitor, COUP-TFII inh) | Gli antag conf inactive | Gli cytotox inactive | Wnt3a cs inactive
CCOC(=O)C1(Cc2ccccc2)CCN(Cc2cccc(C#N)c2)CC1	none (no result: NR5A2 inv ag, Gli-Sufu block, SRC1 inh, SRC3 inh)
CCCC(C)C(=O)Nc1ccccc1C(=O)OCC (stereo not drawn)	Gli-Sufu block 100 | Gli antag conf inactive | Gli cytotox inactive | Wnt3a cs inactive
CCCCN1CC(COc2ccc(OC)cc2)OCCS1(=O)=O (stereo not drawn)	none (no result: NR5A2 inv ag, Gli-Sufu block, SRC1 inh, SRC3 inh)
O=C1CC[C@@]23CCCN2C(=O)CCCC3C1 (stereo partly drawn)	Gli-Sufu block 55 | Gli antag conf inactive | Gli cytotox inactive | Wnt3a cs inactive
Cc1cc(C(=O)CN2CCC(C)CC2)c(C)n1-c1ccccc1F	Gli-Sufu block 70 | Gli antag conf 76 | Gli cytotox 34 | Wnt3a cs 83
CCOc1ccc(C2=CSC3=NCCN23)cc1	none
c1ccc(-c2c[n+]3c(n2-c2ccccc2)SCC3)cc1	Gli-Sufu block 59 | Gli antag conf 58 | Gli cytotox inactive | Wnt3a cs inactive
CSCCCNC(=O)Cn1nc(Cc2ccncc2)c2ccccc2c1=O	none (no result: NR5A2 inv ag, Gli-Sufu block, SRC1 inh, SRC3 inh)
Cc1ccc2ccc3ccc(C)nc3c2n1	NR5A2 inv ag 89 | Gli antag conf 47 | Gli cytotox inactive | Wnt3a cs inactive
CN(C(=O)c1ccc(NC(=O)Cc2cccc(NC(=O)C3CCCN(C(=O)C4CCCCC4)C3)c2)cc1)C1CCCC1 (stereo not drawn)	none
CC(C)(Oc1ccc(Cl)cc1)C(=O)Nc1ccc2oc(=O)ccc2c1	none
Cc1cc(=O)oc2cc(OCC(O)CN3CCc4ccccc4C3)ccc12 (stereo not drawn)	Gli-Sufu block 95 | Gli antag conf inactive | Gli cytotox inactive | Wnt3a cs inactive
COc1ccc(C)cc1-n1nnnc1SCn1nnc2ccccc2c1=O	Gli-Sufu block 58 | Gli antag conf 64 | Gli cytotox 31 | Wnt3a cs 32
CN(c1ccc(C(=O)N2CCN(Cc3ccccc3)CC2)cc1)S(=O)(=O)c1ccccc1	none
CCc1nc2ccc(C(=O)Nc3cccc(NS(C)(=O)=O)c3)cn2c1N(C)C(=O)Cc1ccccc1	none (no result: Gli-Sufu block)
O=C(Nc1cccc(Cl)c1)c1ccc(F)c(S(=O)(=O)NCc2ccc3c(c2)OCO3)c1	Gli-Sufu block 89 | Gli antag conf inactive | Gli cytotox inactive | Wnt3a cs inactive
O=C(Cc1c(Cl)cccc1Cl)OCC(=O)c1ccc[nH]1	none (no result: Gli-Sufu block)
COc1ccccc1CNC(=O)C(=O)NCCC1CCCCN1S(=O)(=O)c1ccc(C)cc1 (stereo not drawn)	none | Gli antag conf inactive | Gli cytotox inactive | Wnt3a cs inactive
Cc1c(C(C)c2ccccc2O)c2ccccc2n1C (stereo not drawn)	none (no result: NR5A2 inv ag, Gli-Sufu block, SRC1 inh, SRC3 inh)
Cc1ccc(N/C(N)=N/c2nc(CSc3nnc(C)s3)cc(=O)[nH]2)c(C)c1	none | Gli antag conf 57 | Gli cytotox 56 | Wnt3a cs inactive
c1ccc(Nc2nc(NCC3CCCO3)c3ccccc3n2)cc1 (stereo not drawn)	Gli-Sufu block 57 | Gli antag conf 45 | Gli cytotox 36 | Wnt3a cs 28
CC1CC(=O)N(c2ccc(C(C)C)cc2)C(=O)C1	none | Gli antag conf inactive | Gli cytotox inactive | Wnt3a cs inactive
O=C1CCCC(O)=C1C=NCc1ccccc1	Gli-Sufu block 58 | Gli antag conf inactive | Gli cytotox inactive | Wnt3a cs inactive
COc1ccc(CN(CCN2CCOCC2)C(=O)c2cc(Cl)ccc2F)cc1OC	none (no result: NR5A2 inv ag, Gli-Sufu block, SRC1 inh, SRC3 inh)
O=C(CN1C(=O)c2ccccc2C1=O)Nc1cccnc1	Gli-Sufu block 64 | Gli antag conf inactive | Gli cytotox inactive | Wnt3a cs inactive
